Measurements published in PubChem BioAssay AID2156 (Johns Hopkins Ion Channel Center, 2009).
The campaign covered roughly 310,000 compounds. About 3,400 (1.1%) were called active. What follows is part of a selection rich in actives, with near analogues and random picks from the rest. Unmarked numbers belong to inactive results.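 Rule for the calls: active = fluorescence ratio B-score at most minus 3 library SDs, with starting brightness B-score within 2 library SDs (cut at about -5.5 in these data); inactive = the rest, inconclusive results apart.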

Biological target: Potassium voltage-gated channel subfamily KQT member 2 (Rattus norvegicus) (UniProt O88943)
Assay: rat KCNQ2 potassium channel inhibitors, primary screen, cell-based, CHO-K1, FluxOR thallium flux, B-score (AID 2156)
Details: 20 min, at 10 µM; active compounds read low

Chain of Potassium voltage-gated channel subfamily KQT member 2 (Rattus norvegicus) (O88943 whole entry, looked up): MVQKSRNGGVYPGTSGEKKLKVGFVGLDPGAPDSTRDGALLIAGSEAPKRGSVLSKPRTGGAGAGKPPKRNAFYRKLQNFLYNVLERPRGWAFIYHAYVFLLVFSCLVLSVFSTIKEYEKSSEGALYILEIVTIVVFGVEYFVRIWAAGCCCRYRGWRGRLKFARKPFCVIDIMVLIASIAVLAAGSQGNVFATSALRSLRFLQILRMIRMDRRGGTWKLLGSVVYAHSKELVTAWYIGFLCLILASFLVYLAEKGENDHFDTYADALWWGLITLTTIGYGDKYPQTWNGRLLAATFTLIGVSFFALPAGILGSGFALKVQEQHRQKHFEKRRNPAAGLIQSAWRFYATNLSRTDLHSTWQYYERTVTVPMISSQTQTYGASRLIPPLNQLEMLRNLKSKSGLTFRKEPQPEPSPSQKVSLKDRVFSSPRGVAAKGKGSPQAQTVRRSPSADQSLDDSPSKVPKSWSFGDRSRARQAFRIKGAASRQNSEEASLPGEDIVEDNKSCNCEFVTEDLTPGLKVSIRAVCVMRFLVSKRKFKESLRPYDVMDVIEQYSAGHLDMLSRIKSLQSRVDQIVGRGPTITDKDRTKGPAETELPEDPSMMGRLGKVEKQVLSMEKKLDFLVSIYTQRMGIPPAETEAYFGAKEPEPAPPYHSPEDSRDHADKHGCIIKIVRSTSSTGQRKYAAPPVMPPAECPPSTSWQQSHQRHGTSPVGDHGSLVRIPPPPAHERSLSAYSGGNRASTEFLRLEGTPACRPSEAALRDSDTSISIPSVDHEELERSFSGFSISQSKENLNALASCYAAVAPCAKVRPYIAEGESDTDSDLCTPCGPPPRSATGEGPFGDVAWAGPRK

Row | Compound | B-score
1 | COc1ccc(-c2[nH]nc(-c3ccccc3)c2-c2nc3ccccc3[nH]2)cc1 | -7.31 (active)
2 | CCOC(=O)N1CCN(C(=O)COc2ccc3oc4c(c3c2)CCCC4)CC1 | inactive
3 | CCOc1ccc(C(CC(=O)O)NC(=O)Cc2ccccc2)cc1OC (stereo not drawn) | -0.84
4 | O=S(=O)(Nc1ccc(-c2ccc(N3CCOCC3)nn2)cc1)c1cc(Cl)ccc1Cl | -0.08
5 | CC(c1ccco1)N(C(=O)Nc1ccccc1)C1CCCCC1 (stereo not drawn) | -5.91 (active)
6 | Cc1sc2nc(SCC(N)=O)n(C)c(=O)c2c1C | -0.14
7 | CN(Cc1ccccc1)C(=O)CCc1ccccc1 | -0.03
8 | CC(C)(C)n1nnnc1C(c1cccs1)N(Cc1cccnc1)CC1CCCO1 (stereo not drawn) | -0.68
9 | O=C(Nc1cccc(F)c1)[C@@H]1CCCN1 | -0.48
10 | C=CCn1c(SCc2c(C)noc2C)nc2sc3c(c2c1=O)CCC(C)C3 (stereo not drawn) | -3.13
11 | Fc1ccc2[nH]c3c(N4CCSCC4)ncnc3c2c1 | -10.1 (active)
12 | COc1ccc(NS(=O)(=O)c2ccc(C)c(C(=O)NCC(c3cccs3)N3CCOCC3)c2)cc1 (stereo not drawn) | -0.42
13 | Cc1cccc(N2CCN(C(c3ccc(N(C)C)cc3)c3nnnn3C(C)(C)C)CC2)c1C (stereo not drawn) | -6.02 (active)
14 | COc1cnn(-c2ccc([N+](=O)[O-])cc2)c(=O)c1Cl | -0.13
15 | COc1ccc(Cc2nnc(SCC(=O)N(c3ccccc3)C(C)C)n(N)c2=O)cc1 | -2.15
16 | COc1ccc(C2CC(c3cccs3)=NN2C(=O)COC(=O)c2cc3ccccc3cc2O)cc1OC (stereo not drawn) | inactive
17 | Cc1ccc(NC(=O)C2CCCN2C(=O)OCc2ccccc2)cc1C (stereo not drawn) | inactive

Row | Compound | B-score
18 | CCCc1cc(=O)[nH]c2nnc(SCC(=O)Nc3nnc(SCC)s3)n12 | inactive
19 | CCCOc1ccc(C2c3c(oc4cc(C)c(C)cc4c3=O)C(=O)N2CCCN2CCOCC2)cc1 (stereo not drawn) | -0.39
20 | O=C(NC1CCCC1)C(c1ccco1)N(C(=O)c1csnn1)c1ccccc1 (stereo not drawn) | inactive
21 | COc1ccc(C)cc1NC(=O)C(Sc1ccccc1)c1ccccc1 (stereo not drawn) | -2.05
22 | Cc1ccc(N2C(=O)C3CC3C2=O)cc1 (stereo not drawn) | inactive
23 | Nc1c(C(=O)Nc2ccc3c(c2)OCCO3)nnn1Cc1ccccc1 | -0.47
24 | Cc1ccc2c(c1)N(C(=O)CCC(=O)N1CCc3ccccc3C1)CCO2 | -5.74 (active)
25 | CCOn1c(SC(C)C)nc2ccccc2c1=O | -2.44
26 | COc1ccc(NS(=O)(=O)c2ccc(C)c(C(=O)N(C)Cc3ccc(OC)cc3OC)c2)cc1 | inactive
27 | O=C(COC(=O)Cc1ccccc1F)NNC(=O)c1ccc(Cl)cc1 | inactive
28 | O=C1CC2(CCN(C(=O)COc3ccc(F)cc3)CC2)Oc2ccccc21 | inactive
29 | CCOc1ccc(C(=O)Nc2cc(Cl)ccc2-n2cncn2)cc1OC | -0.08
30 | COc1ccc(Cl)cc1NC(=O)COC(=O)C(CC(C)C)N1C(=O)C2CC=CCC2C1=O (stereo not drawn) | -5.8 (active)
31 | O=c1[nH]c(CSc2ncc(-c3ccc(F)cc3)n2Cc2ccco2)nc2ccccc12 | inactive
32 | C=CCOC(=O)C1=C(C)OC(N)=C(C#N)C1c1ccc(F)cc1 (stereo not drawn) | inactive
33 | Cc1nc2ccccc2c(C)c1C(=O)c1ccc(F)cc1 | -1.04
